# HEK cytotox: cytotoxic compounds in HEK 293 cells. HEK 293 viability, ATP luminescence (CellTiter-Glo), 48-72 h. Potency, µM (highest dose often 115 µM), without a hit: at the highest dose activity change, negative = cytotoxicity, usual class: inhibitors. 6.6% of 94,000 active. AID 1345083; further: nearly all actives have a fitted effect of over 60% in size
#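 HEK 293 seeded at 250 cells/well receive compound via pintool. After 48 or 72 hr at 37 degree Celsius, 5% CO2 and 95% humidity, CellTiter-Glo is dispensed and luminescence read following 10 min at room temperature.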
# FLuc inh: inhibitors of firefly (Photinus pyralis) luciferase | 2.5% of 76,000 active | AID 1347043 | P08659 | Potency, µM (doses to about 115 µM), actives largely listed as inhibitors | purified P. pyralis luciferase, luminescence, biochemical; further: nearly all actives have a fitted effect of over 65% in size
# Target sequence (P08659 whole entry, looked up): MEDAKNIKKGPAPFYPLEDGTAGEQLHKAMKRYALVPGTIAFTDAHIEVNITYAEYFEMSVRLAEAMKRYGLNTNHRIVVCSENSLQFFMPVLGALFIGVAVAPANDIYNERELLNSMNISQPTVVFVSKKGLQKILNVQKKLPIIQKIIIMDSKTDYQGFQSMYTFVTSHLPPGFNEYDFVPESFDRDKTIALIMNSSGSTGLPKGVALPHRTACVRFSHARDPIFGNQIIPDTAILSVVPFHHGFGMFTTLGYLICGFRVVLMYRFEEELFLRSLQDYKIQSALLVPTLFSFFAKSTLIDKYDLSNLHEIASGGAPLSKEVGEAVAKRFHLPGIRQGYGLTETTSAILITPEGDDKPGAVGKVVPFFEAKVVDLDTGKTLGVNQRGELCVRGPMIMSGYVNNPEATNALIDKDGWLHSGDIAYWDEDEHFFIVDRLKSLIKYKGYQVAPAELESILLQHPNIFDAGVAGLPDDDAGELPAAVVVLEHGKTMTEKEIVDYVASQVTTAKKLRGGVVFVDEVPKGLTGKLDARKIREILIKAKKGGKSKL
#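 FLuc 10nM, D-luciferin 10uM, ATP 10uM, Mg acetate 10mM, Tris acetate pH 7.5, Tween/BSA; cpd qHTS; enzyme added last; CCD luminescence.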
# 3T3 cytotox: cytotoxic compounds in NIH 3T3 cells; 4.3% of 94,000 active; NIH 3T3 viability, CellTiter-Glo ATP luminescence, 48-72 h; Potency, µM (series often up to 96.7 µM), for inactives: at the top dose activity change, negative = cytotoxicity, actives largely listed as inhibitors; further: nearly all actives have a fitted effect of over 55% in size
#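 First NIH 3T3 cells are plated at 400 cells/well; next compound is pinned in; then plates incubate 48 or 72 hr at 37 °C; finally CellTiter-Glo is added and luminescence read after 10 min.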
# NPR1 antag: antagonists of human natriuretic peptide receptor Npr1; AID 1347048; 1.6% of 76,000 active; HEK293 hNpr1 GloSensor cGMP, ANP-stimulated luminescence; Potency, µM (top dose mostly 46.3 µM), inactives show at the top dose activity change, negative = inhibition, actives largely listed as inhibitors; calls by dose curve; further: nearly all actives have a fitted effect of over 60% in size
#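 HEK293 cells stably expressing human Npr1 and cGMP GloSensor pGS-40F, loaded 2 h with 2% GloSensor reagent, given compound 30 min at room temperature. Luminescence read before and 20 min after 0.1 nM hNppA.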
# GPT2 inh: inhibitors of human GPT2 alanine aminotransferase | Q8TD30 | Recombinant GPT2, coupled pyruvate oxidase/HRP Amplex Red fluorescence | Potency, µM (top dose mostly 57.7 µM), for inactives: at the top dose activity change, negative = inhibition, usual class: inhibitors | 0.25% of 100,000 active | AID 1671188; further: nearly all actives have a fitted effect of over 60% in size
#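 GPT2 10ng/uL, a-KG 250uM, L-Ala 2mM, HEPES pH7.5 + 0.0001% Tween; 30 min RT. Then Amplex mix (PO/HRP/ThPP), 30 min RT dark, fluorescence. AOA 50uM used as positive control.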
# Active calls of the source: *; i = inactive; ? = inconclusive; · = no result given; [ ] = another dose, or the depositor's remark. A selection: hits, their analogues and other compounds. The true share with any hit is near 10%. Unless noted, the call rests on the fitted dose curve; in most records, active means well fitted curve in the direction sought with a large enough effect; inconclusive means small, poorly fitted or top-dose-only effect, or another doubt; inactive means no such curve, though single readings can be large; an effect the other way counts as inactive or inconclusive. On the % scale 0 is the no-effect control and ±100 the full control effect; potency means the concentration at half of the fitted maximal effect.
SMILES,HEK cytotox,FLuc inh,3T3 cytotox,NPR1 antag,GPT2 inh
COc1ccc(Nc2ccnc(N3CCC(C(=O)N4CCC(c5ccccc5)CC4)CC3)n2)cc1,13µM*,·,20µM*,·,i
Cc1ccc(C(=O)N2CCN(C(=O)c3nnn4c3COC(c3ccc(Cl)cc3)C4)CC2)cc1F (centres undefined),-16%,i,-12%,-1%,-21%
CCOc1ccccc1C1NC(=O)N(CC(=O)Nc2ccc(C)c(Cl)c2)C2=C1C(=O)OC2 (centres undefined),?,?,?,-22%,-1%
COc1ccc(Nc2cnc3ccc(N(C)Cc4cccnc4)nn23)cc1OC,?,i,?,?,-13%[88.5 µM]
CCOc1ccc(CN2C[C@H](N(C)C)C[C@H]2C(=O)OC)cc1Cl,-9%,i,-18%,1%,-11%
CSCCNC(=O)C1CCN(c2nccc(Nc3ccccc3Cl)n2)CC1,?,·,35µM*,·,i
Cc1ccc(CCNC(=O)C2CCN(c3cc(C(F)(F)F)ncn3)CC2)cc1,?,i,?,?,i
Cc1ccc([S+](=O)([O-])NC2CCCN(Cc3ccc(-c4cc(C)cc(C)c4)cc3)C2)cc1 (centres undefined),40µM*,·,?,·,-13%
CN1C[C@H](NCc2ccc(F)cc2)CCC[C@@H](C(=O)N(C)Cc2cccnc2)CC1=O,?,i,-13%[174 µM],-6%[70.6 µM],-3%[88.5 µM]
Cc1cc(C)nc(CNC(=O)c2ccc3nc(-c4ccc(F)cc4)cn3c2)n1,1%,i,5%,-1%,i
CN(Cc1ccc(F)cc1)C(=O)C(C)(C)C,i,i,1%[174 µM],16%[70.6 µM],2%[88.5 µM]
Cc1ccc(C2=NC3(CCN(C(=O)c4ccc5c(c4)OCO5)CC3)ON2)cc1,?,35µM*,-18%,-22%,i
CNC(=O)c1cccc(-c2cnc3[nH]cc(CC(=O)N(C)C)c3c2)c1,?,?,?,5%[70.6 µM],3%[88.5 µM]
COc1ccccc1Nc1ccnc(N2CCCC(C(=O)NCCc3ccccc3)C2)n1 (centres undefined),?,·,16µM*,·,i
CN(C)C(=O)c1ccc(OC2CCN(C(=O)c3ccc(Cl)cc3)CC2)nc1,?,i,40µM*,-17%,i
COC[C@H]1C[C@@H](NS(=O)(=O)c2cccc(C(F)(F)F)c2)[C@H](O)[C@@H]1O,-6%[172 µM],i,-4%[138 µM],1%[70.6 µM],i
O=C(NCc1cccc(Cl)c1)c1nc2cccnc2n(CCc2ccccc2)c1=O,35µM*,·,?,·,i
COc1ccc(NC(=O)c2cc(-c3ccc[nH]3)n[nH]2)cc1F,5%,16µM*,2%,5%,i
COc1ccccc1CC(=O)N1CCC2(CC1)N=C(c1cccc(Br)c1)NO2,?,i,?,-17%,i
COc1cc(NC(=O)Cn2c(C)cc3nc4n(c(=O)c32)CCCC4)cc(OC)c1,-7%,i,-12%,-18%,i
Cc1noc(C)c1CN1C[C@H]2[C@H](C1)[S+](=O)([O-])C(C)(C)C(=O)N2CCOc1ccccc1,-17%,i,40µM*,1%,-16%
Cc1cccc(N(C)C(=O)Cn2cccc2-c2nc(-c3ccccc3)no2)c1,71µM*,?,?,-2%,4%
CC1=C[C@@H](CN2CCOCC2)[C@H](C(C)C)C[C@H]1Cc1nnc(-c2ccccc2F)o1,89µM*,i,?,-20%[70.6 µM],-6%[88.5 µM]
COc1ccccc1-c1ccc2ncn(Cc3ccccc3)c(=O)c2n1,?,i,7.9µM*,3%[70.6 µM],-9%[88.5 µM]
CCc1nnc(NC(=O)C2c3ccccc3C(=O)N(CCOC)C23CCCCC3)s1 (centres undefined),-1%,i,-6%,-2%,-11%
SMILES,HEK cytotox,FLuc inh,3T3 cytotox,NPR1 antag,GPT2 inh
Cc1ccc(-c2cn3c(n2)CO[C@@H](CNC(=O)c2ccc(Cl)cc2)C3)cc1,?,40µM*,?,?,-8%[88.5 µM]
COCCN1Cc2[nH]nc(-c3cccc(OC)c3)c2CC1=O,?,i,100µM*,-4%[70.6 µM],-2%[88.5 µM]
CS(=O)(=O)N1CCOc2ccc(CCC(=O)NCCCN3CCOCC3)cc2C1,-10%,i,4%,-1%,4%
CCCCNC(=O)CCN(CCCOC)C(=O)c1ccoc1,-3%,i,-5%,4%,i
Cc1nn2c(c1-c1cccnc1N1CCOCC1)N(CCC(C)C)CCC2,40µM*,i,?,-25%[70.6 µM],-20%[88.5 µM]
O=C(CN1C(=O)NC(c2ccc(Cl)cc2)C2=C1COC2=O)Nc1cccc(F)c1 (centres undefined),45µM*,i,28µM*,-17%,i
Cc1cc(=O)n(CC(=O)Nc2ccc3c(c2)OCO3)c(-c2ccccc2)n1,?,i,-27%,-2%,i
O=C1Nc2ccccc2C(=O)N2CC[C@H](NS(=O)(=O)c3cccs3)[C@@H]12,-11%[172 µM],i,-22%[174 µM],6%[70.6 µM],0%[88.5 µM]
CN(C)c1ccc(-c2nnc([C@H]3CCN(Cc4ccccc4)C3)o2)cc1,?,63µM*,?,-7%[70.6 µM],i
Nc1ncccc1CN1CCc2ncc(C(=O)NCc3ccccc3)n2CC1,?,i,?,?,i
Cc1ccc(C(=O)N2CCN(c3cc(C(F)(F)F)ncn3)CC2)c(C)c1,?,i,?,-9%,4%
O=C(Cc1ccc(N(Cc2ccccc2)C(=O)c2ccco2)cc1)NCCc1ccccc1,50µM*,i,?,-6%,i
Cc1nnc([C@@H]2CC(F)(F)CN2C(=O)COc2ccc(Cl)cc2)o1,-14%,i,i,6%,-8%
CCNc1ncc(C(=O)N2CCCC(Nc3ccc(OC)cc3)C2)cn1 (centres undefined),-18%,i,-19%,-2%,i
Cc1ccc(C(=O)NC2CCN(c3cc(-c4cccs4)[nH]n3)CC2)c(C)c1,?,i,32µM*,0%,i
COc1ccccc1N1CCCc2ncc(C(=O)Nc3cccnc3)cc21,100µM*,i,?,-19%[70.6 µM],?
CC(C)(C)c1cc(C[C@@H]2C[C@H](NS(=O)(=O)c3ccccc3)C2(C)C)no1,71µM*,i,?,-1%[70.6 µM],0%[88.5 µM]
COc1cc(NC(=O)Cn2ccn3nc(-c4ccccc4)c(CO)c3c2=O)cc(OC)c1OC,32µM*,i,?,-1%,i
O=C(Cc1ccc(N(Cc2cccc(F)c2)C(=O)c2ccco2)cc1)NCc1ccccc1,?,i,?,-23%,i
O=C(C[C@H]1NC(=O)c2ccccc2NC1=O)NCCc1nc(-c2ccccc2)cs1,?,i,-23%,-10%,i
